High-throughput results: PubChem, several laboratories
A selection: hits, their analogues and other compounds. The true share with any hit is near 27%.
CYP2C19 inhib – blocks human cytochrome P450 2C19; P33261; CYP2C19 Supersomes, luciferin-H EGE luminescence, 30 min; inhibition, % at 5 µM; actives 21% (n = 96,000); AID 778;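 active means CYP2C19 inhibition above a set limit at 5 µM in the primary screen, cut at about 50% in these data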;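 further: plate controls were negative control wells for no effect and 2.5 mM tranylcypromine positive control for full effect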
Target sequence (P33261 whole entry, looked up): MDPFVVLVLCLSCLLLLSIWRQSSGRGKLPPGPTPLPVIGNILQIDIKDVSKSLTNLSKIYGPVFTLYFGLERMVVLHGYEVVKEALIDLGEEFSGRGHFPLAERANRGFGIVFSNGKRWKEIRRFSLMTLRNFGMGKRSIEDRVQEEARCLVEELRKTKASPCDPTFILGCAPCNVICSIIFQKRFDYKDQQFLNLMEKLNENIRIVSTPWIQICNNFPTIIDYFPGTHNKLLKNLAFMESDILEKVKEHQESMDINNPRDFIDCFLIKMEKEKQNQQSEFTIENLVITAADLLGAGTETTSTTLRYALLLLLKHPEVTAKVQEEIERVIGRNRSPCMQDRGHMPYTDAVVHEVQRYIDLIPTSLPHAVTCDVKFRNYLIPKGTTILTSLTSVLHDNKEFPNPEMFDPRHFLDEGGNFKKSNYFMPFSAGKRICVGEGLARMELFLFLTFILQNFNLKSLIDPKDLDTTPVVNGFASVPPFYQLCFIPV
CYP2C19 activ – increases human CYP2C19 enzyme activity | activation factor at 5 µM | recombinant CYP2C19, luciferin-H EGE luminescence; active compounds read high; 0 = fully inhibited enzyme, 1 = untreated enzyme | AID 1025 | 96,000 tested, under 10 active | P33261;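 active means activation factor of at least 2 at 5 µM in the primary screen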;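 further: 0 = wells with 2.5 mM tranylcypromine and 1 = vehicle-only wells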
CYP2C9 act – activators of human CYP2C9 | recombinant CYP2C9, luciferin-H conversion, luminescence; active compounds read high; factor 1 = untreated enzyme, 0 = blocked | activation factor at 5 µM | actives 1.4% (n = 96,000) | AID 1024;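 active means activation factor of 2 or more for CYP2C9 at a 5 µM dose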;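 further: 0 = sulfaphenazole-blocked wells and 1 = vehicle-only wells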
CYP2C9 inh – blocks human cytochrome P450 2C9. P11712. CYP2C9 Supersomes, luciferin-H conversion, luminescence. inhibition, % at 5 µM. actives 20% (n = 96,000);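 active means blocking of liver enzyme CYP2C9 beyond about 50% at 5 µM, limit read from the data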
Cav3 T inh – blocks human Cav3.2 T-type calcium channel; O95180; Cav3.2-expressing cells, Fluo-4 calcium fluorescence FDSS; active compounds read low; B-score at 10 µM; actives 4% (n = 100,000);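 active means single-dose well whose peak fluorescence ratio is a statistical outlier from its plate by either plate-standardised score or position-corrected B-score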
An asterisk follows results filed as active.

For O=C(COc1ccc(CO)cc1)Nc1ccc(F)cc1 the results were CYP2C19 inhib 51.5*, CYP2C19 activ 0.5, CYP2C9 act 0.7, CYP2C9 inh 29.7 and Cav3 T inh -0.0864.
For Cc1sc2ncnc(NCC3CCCO3)c2c1C (stereo unspecified) the results were CYP2C19 inhib 18.6, CYP2C19 activ 0.8, CYP2C9 act 0.9, CYP2C9 inh 9.3 and Cav3 T inh -7.56*.
For N#CCc1ccc(C(=O)c2ccccc2)s1 the results were CYP2C19 inhib 70.1*, CYP2C19 activ 0.3, CYP2C9 act 0.8, CYP2C9 inh 19.7 and Cav3 T inh 0.25.
`CSC1=C(C#N)C(c2ccc(C(C)C)cc2)CC(=O)N1` (stereo unspecified) gave CYP2C19 inhib 5.4, CYP2C19 activ 0.9, CYP2C9 act 0.6 and CYP2C9 inh 40.8.
`Cc1ccc(CNc2ccc(N3CCOCC3)cc2)s1` gave CYP2C19 inhib 64.6*, CYP2C19 activ 0.4, CYP2C9 act 0.8, CYP2C9 inh 17.9 and Cav3 T inh 0.0173.
Screening CNC(=O)CSc1nnnn1CCCOC returned CYP2C19 inhib -6.0, CYP2C19 activ 1.1, CYP2C9 act 1.3, CYP2C9 inh -25.5 and Cav3 T inh 0.0728.
O=C(c1ccc(Cl)cc1)c1cnc(-c2ccc(Cl)cc2)s1 was read as CYP2C19 inhib 63.9*, CYP2C19 activ 0.4, CYP2C9 act 1.1, CYP2C9 inh -6.3 and Cav3 T inh -0.1.
`O=C(Nc1ccccc1C(=O)N1CCNCC1)c1ccco1` gave Cav3 T inh 1.27.
`COCc1nnc(NS(=O)(=O)c2ccc(Br)cc2)s1` gave CYP2C19 inhib -12.9, CYP2C19 activ 1.1, CYP2C9 act 0.4, CYP2C9 inh 57.4* and Cav3 T inh 0.617.
`Cn1cccc1C(=O)C(=O)Nc1ccccc1` gave CYP2C19 inhib 49.4, CYP2C19 activ 0.5, CYP2C9 act 1.3, CYP2C9 inh -25.8 and Cav3 T inh 0.247.
Screening CCC(Oc1ccccc1)C(=O)N1CCN(C(=O)C(CC)Oc2ccccc2)CC1 (stereo unspecified) returned CYP2C19 inhib 41.6, CYP2C19 activ 0.6, CYP2C9 act 0.2, CYP2C9 inh 83.9* and Cav3 T inh 0.406.
For CCOC(=O)CN1C(=O)N[C@@H](CCc2ccccc2)[C@H](C(C)=O)[C@H]1C the results were Cav3 T inh 0.21.
For CCN(CC(F)(F)C(F)F)S(=O)(=O)c1ccc(NC(=O)OC)cc1 the results were CYP2C19 inhib 21.8, CYP2C19 activ 0.8, CYP2C9 act 0.6, CYP2C9 inh 40.8 and Cav3 T inh -0.478.
`Cc1c(NC(=O)N(C)C)c(=O)n(-c2ccccc2)n1C` gave Cav3 T inh 0.757.
`COc1ccc(C2C(C#N)=C(N)OC3=C2C(=O)CC(C)(C)C3)c(OC)c1OC` (stereo unspecified) gave CYP2C19 inhib 39.6, CYP2C19 activ 0.6, CYP2C9 act 0.3, CYP2C9 inh 71.4* and Cav3 T inh 1.24.
For Cc1cc(C)cc(NC(=O)c2cccn2-c2ncc(C(F)(F)F)cc2Cl)c1 the results were CYP2C19 inhib 49.9, CYP2C19 activ 0.5, CYP2C9 act 0.8, CYP2C9 inh 19.9 and Cav3 T inh -2.89.
For N#CCSc1nnc(C2CCCCC2)n1-c1ccccc1 the results were CYP2C19 inhib 1.2, CYP2C19 activ 1, CYP2C9 act 1, CYP2C9 inh 0.4 and Cav3 T inh 0.601.
For O=C1C2C3C=CC(C3=C3CCCCC3)C2C(=O)N1Cc1ccccc1 (stereo unspecified) the results were CYP2C19 inhib 7.4, CYP2C19 activ 0.9, CYP2C9 act 0.4, CYP2C9 inh 55.2* and Cav3 T inh -0.273.
Screening CCCCn1c(CNC(=O)CCC)nc2ccccc21 returned CYP2C19 inhib 22.2, CYP2C19 activ 0.8, CYP2C9 act 1, CYP2C9 inh 3.7 and Cav3 T inh 0.653.
For Cn1c(=O)c2nc(-c3ccc(Cl)cc3Cl)oc2c2ccccc21 the results were Cav3 T inh -0.089.
Nc1nc(SCC(=O)OCc2ccccc2)[nH]c(=O)c1NC(=O)c1ccco1 was read as CYP2C19 inhib -21.4, CYP2C19 activ 1.2, CYP2C9 act 1.1, CYP2C9 inh -12.6 and Cav3 T inh 0.052.
`Cc1[nH]c2ccccc2c1Cc1nnc(SCCC#N)o1` gave Cav3 T inh -0.0986.
Screening COC(=O)c1sccc1-n1cccc1C(=O)NCc1ccccc1 returned CYP2C19 inhib 46.7, CYP2C19 activ 0.5, CYP2C9 act 1, CYP2C9 inh 3.5 and Cav3 T inh 1.3.
Cc1ccc(-c2n[nH]c(=S)n2C)cc1 was read as CYP2C19 inhib 16.6, CYP2C19 activ 0.8, CYP2C9 act 0.6, CYP2C9 inh 43.0 and Cav3 T inh -0.406.
NC(=O)CCn1nc(-c2ccc(Cl)cc2)c2ccccc2c1=O was read as CYP2C19 inhib 57.3*, CYP2C19 activ 0.4, CYP2C9 act 0.7, CYP2C9 inh 32.0 and Cav3 T inh 0.433.
`O=C(C1CCC(N2C(=O)C3CC=CCC3C2=O)CC1)N1CCCCC1` (stereo unspecified) gave CYP2C19 inhib 31.5, CYP2C19 activ 0.7, CYP2C9 act 0.5 and CYP2C9 inh 45.8.
`O=C(Nc1ccc(Cl)cc1)C1CCCN(S(=O)(=O)c2cnc[nH]2)C1` (stereo unspecified) gave CYP2C19 inhib 89.7*, CYP2C19 activ 0.1, CYP2C9 act 0.1, CYP2C9 inh 87.9* and Cav3 T inh 1.02.
For N#CCSc1nc(N)c(C#N)c(C2CCCCC2)c1C#N the results were CYP2C19 inhib 10.6, CYP2C19 activ 0.9, CYP2C9 act 0.5, CYP2C9 inh 52.8* and Cav3 T inh -1.47.
Screening Nc1cc2c(cc1C(=O)c1ccccc1)OCCO2 returned CYP2C19 inhib 50.7*, CYP2C19 activ 0.5, CYP2C9 act 0.7, CYP2C9 inh 28.9 and Cav3 T inh 0.371.
NC1=NC2(CCCCC2)n2c(nc3ccccc32)N1 was read as CYP2C19 inhib -0.5, CYP2C19 activ 1, CYP2C9 act 1, CYP2C9 inh 1.2 and Cav3 T inh -0.301.
Screening CN(CC(=O)NCC1CCCO1)S(=O)(=O)c1cc(Cl)ccc1Cl (stereo unspecified) returned CYP2C19 inhib 63.5*, CYP2C19 activ 0.4, CYP2C9 act 3.2*, CYP2C9 inh -221.0 and Cav3 T inh 0.311.
